Here are results for five compounds from PubChem BioAssay AID1645857 (Buhrlage Lab, Dana-Farber Cancer Institute and Novartis …, 2021).

For orientation: inhibition means the drop in the measured response relative to a control, in per cent.

The campaign covered roughly 47,000 compounds. About 1,400 (3%) were called active. Only a selection was taken, and actives are over-represented in it overall. A number with no mark means an inactive call. Cut-off read from the data, not from the text of the source: active = inhibition above about 30%; inactive = the rest.

This experiment deals with Ubiquitin carboxyl-terminal hydrolase 28 (Homo sapiens) (UniProt Q96RU2). The experiment in a line: blocks human USP28 ubiquitin-rhodamine cleavage (AID 1645857). The note with it: purified USP28, Ub-rhodamine cleavage fluorescence, 30 min; at 25 µM; stronger effect = higher value.
Sequence of Ubiquitin carboxyl-terminal hydrolase 28 (Homo sapiens) (Q96RU2 whole entry, looked up): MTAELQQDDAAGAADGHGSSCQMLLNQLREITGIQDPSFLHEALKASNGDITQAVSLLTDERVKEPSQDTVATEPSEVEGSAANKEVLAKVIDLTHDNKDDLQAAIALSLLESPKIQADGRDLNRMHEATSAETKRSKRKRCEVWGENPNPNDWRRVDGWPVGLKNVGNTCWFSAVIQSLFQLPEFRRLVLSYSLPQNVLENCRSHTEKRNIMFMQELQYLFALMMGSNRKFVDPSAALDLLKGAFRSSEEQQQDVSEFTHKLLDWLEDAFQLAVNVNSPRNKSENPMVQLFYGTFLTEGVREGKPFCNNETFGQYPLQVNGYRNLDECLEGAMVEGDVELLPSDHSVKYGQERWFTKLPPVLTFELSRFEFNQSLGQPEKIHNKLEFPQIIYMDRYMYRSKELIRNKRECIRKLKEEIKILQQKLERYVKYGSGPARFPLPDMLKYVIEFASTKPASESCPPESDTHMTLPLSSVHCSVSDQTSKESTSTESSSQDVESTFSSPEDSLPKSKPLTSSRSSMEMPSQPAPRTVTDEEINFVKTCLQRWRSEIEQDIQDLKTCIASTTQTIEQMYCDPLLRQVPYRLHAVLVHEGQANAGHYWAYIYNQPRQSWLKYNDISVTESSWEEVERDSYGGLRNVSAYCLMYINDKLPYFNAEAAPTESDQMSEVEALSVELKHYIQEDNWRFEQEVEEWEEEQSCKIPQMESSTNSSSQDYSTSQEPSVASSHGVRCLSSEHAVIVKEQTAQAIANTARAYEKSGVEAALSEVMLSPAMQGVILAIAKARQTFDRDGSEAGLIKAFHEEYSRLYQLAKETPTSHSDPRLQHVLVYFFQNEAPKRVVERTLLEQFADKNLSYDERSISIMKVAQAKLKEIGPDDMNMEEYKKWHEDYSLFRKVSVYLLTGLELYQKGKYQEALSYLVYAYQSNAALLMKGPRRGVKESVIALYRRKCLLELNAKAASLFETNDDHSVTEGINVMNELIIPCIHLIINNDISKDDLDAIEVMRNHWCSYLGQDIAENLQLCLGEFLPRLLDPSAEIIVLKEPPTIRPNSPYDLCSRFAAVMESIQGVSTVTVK
With `O=C1CSC(c2ccc(F)cc2)c2c(-c3ccccc3)nn(-c3ccccc3)c2N1` (stereo not given), the inhibition was 35.2% (active).

`COc1cc(N2CC[C@@H]3[C@@H]2CCN3Cc2cccnc2)ncn1`: the inhibition is -13.3%. For `O=C(CCCn1c(=O)[nH]c2cc(Cl)ccc2c1=O)N1CCC2(CC1)OCCO2`, the inhibition was 15%. Next, `CC(C)(C)n1cc(C(=O)NCC(=O)Nc2ccc(Br)cc2)cn1`: 1.73%. For the compound `Cc1noc(C)c1CN1CCO[C@H]2C(Cn3cccn3)CC[C@@H]21` (stereo not given in full), the inhibition was -2.14%.
